Laboratory results: PubChem BioAssay (NCATS)
Results filed as inconclusive are left out. Active and inactive are the calls of the source. Unless noted, the call rests on the fitted dose curve; in most records, active means well fitted curve in either direction with a large enough effect (not every such curve was filed as active); inconclusive means small, poorly fitted or top-dose-only effect, or another doubt; inactive means flat fitted curve, though single readings scatter.

What was measured:
[1] = AP1 Signaling Pathway (AID 357); conditions: ME-180 AP-1-bla reporter, EGF-induced, beta-lactamase ratio, 5 h; at 17.2 µM (top of the series) unless noted;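 further: ME-180 reporter cells stimulated with EGF at its EC50 level; on the % scale 0 is the no-effect control and ±100 the full control effect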
Summary of the method: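 Titration-series screen for positive or negative modulators of EC50 EGF-induced signaling in ME-180 cells carrying an AP-1-driven beta-lactamase reporter. After 5 hours at 37 degrees Celsius, CCF4 460nm/530nm emission ratio gave %Activity; AC50 values derived.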

[2] = NFAT Signaling Pathway (AID 444); conditions: Jurkat NFAT-bla M1, carbachol, beta-lactamase ratio, 5 h; at 17.2 µM (top of the series) unless noted;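 further: carbachol stimulus at about its EC50 of 1 µM final; on the % scale 0 is the no-effect control and ±100 the full control effect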
Summary of the method: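 Jurkat cells carrying an NFAT-driven β-lactamase reporter and co-transfected muscarinic M1 receptor were treated with compound plus carbachol (1 uM final, an EC50 level) for 5 h at 37 °C. CCF4 loading followed for 1 h at RT; 460/530 nm ratio gave %activity.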

[3] = Stat Signaling Pathway (AID 446);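 further: ME-180 cervical cancer cells given 40 pM IL-6 alongside compound; SIE-controlled beta-lactamase reporter measured as 460/530 nm FRET emission ratio; on the % scale 0 is the no-effect control and ±100 the full control effect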
Summary of the method: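 Reporter line: ME-180 cervical carcinoma, SIE-beta-lactamase. Treatment: compound with 40 pM IL-6, 5 hrs, 37 C, in low-serum OPTI-MEM with 10 mM HEPES pH 7.3. Detection: 460/530 nm fluorescence.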

[4] = molecular target: Glucocorticoid receptor (Homo sapiens) (UniProt P04150); assay: GR-GFP Redistribution (AID 450;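 active means compounds whose dose series gives a full or clear partial fitted curve of increased nuclear translocation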; further: potency means the concentration at half of the fitted maximal effect); conditions: U2OS GR-GFP nuclear translocation, laser cytometry, 2 h
[5] = molecular target: Glucocorticoid receptor (Homo sapiens) (UniProt P04150); assay: GR-EFC Redistribution (AID 451; calls by dose curve; further: potency means the concentration at half of the fitted maximal effect); conditions: CHO-K1 GR-EFC translocation, beta-gal luminescence, 2 h
Summary of the method: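 CHO-K1 cells stably expressing nuclear-localized β-gal enzyme acceptor and GR fused C-terminally to the enzyme donor fragment; ligand-driven nuclear translocation restores β-gal by complementation. Compounds titrated up to 46 uM final, 2 h at 37 °C; luminescence read.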

[6] = molecular target: Mitogen-activated protein kinase 10 (Mus musculus) (UniProt Q61831); assay: JNK3 AlphaScreen Assay (AID 530);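 further: kinase came from lysate of stimulated human HepG2 cells; signal reports phosphorylation of biotinylated GST-cJun 1-79 at Ser73 with 10 µM ATP; on the % scale 0 is the no-effect control and ±100 the full control effect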
Summary of the method: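 JNK3 came from HepG2 lysates pre-activated with IL-1beta and TNF-alpha and phosphorylated biotinylated GST-cJun (1-79) at 10 uM ATP, pH 7.6, room temperature. Compounds were titrated. AlphaScreen signal used anti-phospho-cJun (Ser73) antibody.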

[7] = molecular target: 3',5'-cyclic-AMP phosphodiesterase 4B (Homo sapiens) (UniProt Q07343); assay: qHTS Assay for Inhibitors of PDE-IV (AID 607; active means well fitted activation curve with a large enough effect in the main read-out, with a control signal flat, not every such curve was filed as active; further: % of control where 0% means no effect)
Summary of the method: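 Cell-based read-out of cAMP via a modified cyclic nucleotide-gated channel and membrane potential dye (535/590 nm) in HEK293 cells expressing PDE4 endogenously. Compounds tested up to 22.9 uM final; 100 uM RO 20-1724 reference.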

[8] = molecular target: Guanine nucleotide-binding protein G(i) subunit alpha-1 (Homo sapiens) (UniProt P63096); assay: qHTS Assay for Inhibitors of RGS12 GoLoco Motif Activity (Green Fluorophore) (AID 879; active means well fitted curve in the direction sought with a large enough effect; an effect the other way counts as inactive or inconclusive;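 further: 0% = labeled peptide with Gαi1 and full inhibition = labeled peptide alone without protein; negative values mean loss of peptide binding seen as reduced polarization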)
Summary of the method: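 Fluorescence polarization assay: 50 nM Gαi1 with 10 nM FITC-labeled RGS12 GoLoco peptide in 10 mM Tris pH 7.5, 150 mM NaCl, 0.1 mM GDP, 0.05% NP40, 10 min at room temperature with compound.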

[9] = qHTS Assay for Identification of Small Molecule Antagonists for NFkB Signaling Pathway (AID 895; active means well fitted inhibition curve with a large enough effect in the signal ratio, with a control signal flat, not every such curve was filed as active; the % refers to the signal ratio; further: on the % scale 0 is the no-effect control and ±100 the full control effect)
Summary of the method: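 NFkB-bla ME-180 cervical carcinoma cells with beta-lactamase reporter under NFkB response element; compounds added, then TNF alpha at 10 pM final (EC50), 5 h at 37 C. LiveBLAzer substrate 2 h, room temperature; emission 460/530 nm at 405 nm excitation.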

[10] = molecular target: Muscarinic acetylcholine receptor M1 (Rattus norvegicus) (UniProt P08482); assay: qHTS Assay for Antagonists of Acetylcholine Muscarinic M1 Receptor: Measurement of IP-One Response (AID 944; active means well fitted curve in the direction sought with a large enough effect; an effect the other way counts as inactive or inconclusive; further: nearly all actives have a fitted effect of over 75% in size)
Summary of the method: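 CHO cells expressing rat M1 receptor, recovered overnight, were pre-incubated 10 min with compound, then stimulated 30 min with carbachol at EC80 (200 nM) in LiCl-containing buffer, pH 7.4. IP1 accumulation was read by HTRF (620/665 nm).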

[11] = molecular target: Pyruvate kinase (Leishmania mexicana) (UniProt Q27686); assay: qHTS Validation Assay for Inhibitors of Leishmania Mexicana Pyruvate Kinase (AID 945; active means well fitted curve in the direction sought with a large enough effect; an effect the other way counts as inactive or inconclusive;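 further: 0% = DMSO only neutral control wells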)
Summary of the method: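 The enzyme is a highly purified E451W mutant of LmPYK used at 0.2 nM. It converts 0.5 mM PEP and 0.1 mM ADP over 1 h at room temperature; product ATP is quantified by luciferase luminescence relative to DMSO controls.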

[12] = molecular target: Pyruvate kinase PKM (Homo sapiens) (UniProt P14618); assay: qHTS Assay for Activators of Human Muscle Pyruvate Kinase (AID 954; active means well fitted curve in the direction sought with a large enough effect, not every such curve was filed as active;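 further: 0% = uninhibited enzyme and -100% = no enzyme or full thiadiazolimine inhibition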)
Summary of the method: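 Human PKM2 activity is measured as ATP generation, detected by luciferase-coupled luminescence. The enzyme (0.1 nM) acts on 0.5 mM PEP and 0.1 mM ADP for 1 h at ambient temperature; data are normalized to uninhibited and full-inhibition wells.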

[13] = molecular target: Alpha-galactosidase (Coffea arabica) (UniProt Q42656); assay: Counterscreen for Glucocerebrosidase Inhibitors: qHTS Assay for Coffee Bean alpha-Galactosidase at pH 4.5 (AID 957; active means well fitted curve in the direction sought with a large enough effect; an effect the other way counts as inactive or inconclusive;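 further: plate controls were enzyme alone for no effect and no enzyme for full effect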)
Summary of the method: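 Green coffee bean enzyme (2 nM final) was incubated with compounds (0.7 nM to 77 uM) and 4-methylumbelliferyl alpha-D-galactopyranoside (80 uM final) in 50 mM citric acid, 0.005% Tween-20, pH 4.5, 20 min at room temperature; AC50 from Hill fits.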

[14] = molecular target: Alpha-galactosidase A (Homo sapiens) (UniProt P06280); assay: Counterscreen for Glucocerebrosidase Inhibitors: qHTS Assay for Human alpha-Galactosidase at pH 4.5 (AID 992; active means well fitted curve in the direction sought with a large enough effect; an effect the other way counts as inactive or inconclusive; further: 0% is about no effect)
Summary of the method: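 Quantitative HTS: compounds tested from 0.7 nM up to 77 uM against 2 nM enzyme with 80 uM 4-MU alpha-D-galactopyranoside. The 20 min room-temperature reaction is stopped with 1M NaOH/1M glycine, pH 10.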

[15] = molecular target: alpha-glucosidase (Oryza sativa, rice) (UniProt Q653V4); assay: Counterscreen for Glucocerebrosidase Inhibitors: qHTS Assay for Rice alpha-Glucosidase at pH 5.0 (AID 997; active means well fitted curve in the direction sought with a large enough effect; an effect the other way counts as inactive or inconclusive;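 further: 0% = full activity with enzyme and -100% = basal without enzyme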)
Summary of the method: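 Rice alpha-glucosidase (4 nM final) with 400 uM 4-methylumbelliferyl-alpha-D-glucopyranoside in citrate buffer pH 5.0, 20 min at room temperature, stopped at pH 10; fluorescence 365/440 nm, compounds 0.7 nM–77 uM, AC50 from Hill fits.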

[16] = molecular target: Alpha-galactosidase (Coffea arabica) (UniProt Q42656); assay: Counterscreen for Glucocerebrosidase Inhibitors: qHTS Assay for Coffee Bean alpha-Galactosidase at pH 5.9 (AID 998; active means well fitted curve in the direction sought with a large enough effect; an effect the other way counts as inactive or inconclusive;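 further: plate controls were uninhibited enzyme for no effect and no-enzyme basal signal for full effect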)
Summary of the method: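 Green coffee bean enzyme (2 nM final) was incubated with compounds (0.7 nM–77 uM) and 4-methylumbelliferyl alpha-D-galactopyranoside (80 uM) in citrate buffer pH 5.9, 20 min at room temperature. High-pH stop; fluorescence 365/440 nm; AC50 from Hill fits.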

[17] = qHTS Assay for Identification of Small Molecule Agonists for Hypoxia Response Element Signaling Pathway (AID 914; active means well fitted activation curve with a large enough effect in the signal ratio, with a control signal flat, not every such curve was filed as active; the % refers to the signal ratio; further: % of control where 0% means no effect); conditions: ME-180 (cervical carcinoma) HRE-bla reporter, beta-lactamase ratio, CoCl2, 17 h; activation: hits give high values
Summary of the method: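 Cells were plated overnight, pin-dosed with compound in a titration series, co-stimulated with EC50 CoCl2 and incubated 17 hours at 37 degrees Celsius. CCF4 substrate was then loaded, and AC50 values came from the 460nm/530nm ratio.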

3',5'-cyclic-AMP phosphodiesterase 4B (Homo sapiens), sequence (Q07343 whole entry, looked up): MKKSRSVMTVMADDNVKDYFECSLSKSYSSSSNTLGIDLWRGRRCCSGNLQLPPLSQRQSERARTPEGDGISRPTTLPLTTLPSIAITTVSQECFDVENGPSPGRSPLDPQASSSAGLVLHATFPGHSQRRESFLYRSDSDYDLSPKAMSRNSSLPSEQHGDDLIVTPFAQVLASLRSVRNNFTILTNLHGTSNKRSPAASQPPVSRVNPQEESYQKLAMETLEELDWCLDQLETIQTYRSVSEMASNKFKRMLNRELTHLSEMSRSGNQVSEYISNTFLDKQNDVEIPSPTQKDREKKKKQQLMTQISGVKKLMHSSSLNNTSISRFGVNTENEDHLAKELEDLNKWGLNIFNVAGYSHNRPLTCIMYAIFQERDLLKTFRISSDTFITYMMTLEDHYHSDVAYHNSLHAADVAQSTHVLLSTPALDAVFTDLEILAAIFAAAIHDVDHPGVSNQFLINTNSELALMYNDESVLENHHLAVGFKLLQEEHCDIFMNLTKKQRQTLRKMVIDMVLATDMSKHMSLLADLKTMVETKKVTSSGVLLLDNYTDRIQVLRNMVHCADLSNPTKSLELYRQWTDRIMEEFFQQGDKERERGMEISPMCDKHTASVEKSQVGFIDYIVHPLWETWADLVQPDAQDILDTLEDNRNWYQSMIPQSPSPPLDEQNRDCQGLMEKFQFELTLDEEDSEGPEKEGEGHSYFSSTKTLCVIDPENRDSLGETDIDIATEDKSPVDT
Glucocorticoid receptor (Homo sapiens), sequence (P04150 whole entry, looked up, the tested form may be a part): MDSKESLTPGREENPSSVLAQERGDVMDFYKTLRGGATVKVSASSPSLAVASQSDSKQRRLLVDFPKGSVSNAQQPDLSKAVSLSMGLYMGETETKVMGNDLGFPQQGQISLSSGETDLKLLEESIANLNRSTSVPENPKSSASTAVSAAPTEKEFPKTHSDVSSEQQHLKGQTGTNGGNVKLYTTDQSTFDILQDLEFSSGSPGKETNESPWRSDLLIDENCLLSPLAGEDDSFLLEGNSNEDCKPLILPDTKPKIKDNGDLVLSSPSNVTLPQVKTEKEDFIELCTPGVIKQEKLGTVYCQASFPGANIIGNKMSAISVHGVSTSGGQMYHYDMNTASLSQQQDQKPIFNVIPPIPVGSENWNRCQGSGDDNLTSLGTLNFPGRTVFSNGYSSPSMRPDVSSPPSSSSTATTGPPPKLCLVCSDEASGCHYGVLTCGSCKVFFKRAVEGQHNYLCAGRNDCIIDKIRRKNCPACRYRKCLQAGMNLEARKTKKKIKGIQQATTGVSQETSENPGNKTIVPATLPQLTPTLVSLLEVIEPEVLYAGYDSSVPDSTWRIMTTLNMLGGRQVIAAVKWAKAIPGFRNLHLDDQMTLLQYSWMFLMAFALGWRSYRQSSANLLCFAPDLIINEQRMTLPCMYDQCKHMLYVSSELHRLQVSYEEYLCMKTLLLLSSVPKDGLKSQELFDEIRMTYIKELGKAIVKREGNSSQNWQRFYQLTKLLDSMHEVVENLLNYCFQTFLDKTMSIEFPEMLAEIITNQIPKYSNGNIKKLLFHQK
Alpha-galactosidase (Coffea arabica), sequence (Q42656 whole entry, looked up): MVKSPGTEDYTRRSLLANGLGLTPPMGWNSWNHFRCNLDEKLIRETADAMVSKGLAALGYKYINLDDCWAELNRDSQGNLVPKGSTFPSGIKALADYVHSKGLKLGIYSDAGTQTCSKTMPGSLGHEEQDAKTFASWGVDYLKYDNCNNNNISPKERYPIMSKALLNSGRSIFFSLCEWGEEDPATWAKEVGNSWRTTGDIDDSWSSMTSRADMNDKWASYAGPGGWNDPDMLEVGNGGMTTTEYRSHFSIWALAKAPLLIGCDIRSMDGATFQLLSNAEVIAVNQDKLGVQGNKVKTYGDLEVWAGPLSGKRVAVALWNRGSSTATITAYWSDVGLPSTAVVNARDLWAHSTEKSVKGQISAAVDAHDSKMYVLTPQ
Alpha-galactosidase A (Homo sapiens), sequence (P06280 whole entry, looked up): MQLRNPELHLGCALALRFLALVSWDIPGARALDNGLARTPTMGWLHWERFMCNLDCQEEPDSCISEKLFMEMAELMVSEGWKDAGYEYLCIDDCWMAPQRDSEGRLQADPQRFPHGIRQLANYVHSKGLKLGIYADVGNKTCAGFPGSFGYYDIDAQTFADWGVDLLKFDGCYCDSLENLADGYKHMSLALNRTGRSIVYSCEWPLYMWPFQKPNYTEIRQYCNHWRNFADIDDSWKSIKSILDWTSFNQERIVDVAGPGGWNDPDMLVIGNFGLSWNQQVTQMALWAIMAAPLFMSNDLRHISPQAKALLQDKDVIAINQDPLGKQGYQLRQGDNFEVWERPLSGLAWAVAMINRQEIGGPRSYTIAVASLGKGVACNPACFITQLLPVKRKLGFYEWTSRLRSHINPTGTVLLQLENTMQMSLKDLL
Muscarinic acetylcholine receptor M1 (Rattus norvegicus), sequence (P08482 whole entry, looked up): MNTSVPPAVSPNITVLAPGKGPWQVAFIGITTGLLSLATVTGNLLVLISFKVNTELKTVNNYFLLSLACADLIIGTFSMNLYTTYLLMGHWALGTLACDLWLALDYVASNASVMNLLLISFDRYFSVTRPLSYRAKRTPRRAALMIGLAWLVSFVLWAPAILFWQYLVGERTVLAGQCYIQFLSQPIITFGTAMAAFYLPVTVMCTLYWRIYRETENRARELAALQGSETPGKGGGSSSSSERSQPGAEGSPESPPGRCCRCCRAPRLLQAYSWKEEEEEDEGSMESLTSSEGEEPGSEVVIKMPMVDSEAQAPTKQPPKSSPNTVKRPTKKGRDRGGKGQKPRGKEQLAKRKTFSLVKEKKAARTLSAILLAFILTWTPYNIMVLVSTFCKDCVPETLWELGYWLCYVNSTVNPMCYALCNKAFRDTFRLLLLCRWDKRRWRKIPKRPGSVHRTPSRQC
Pyruvate kinase PKM (Homo sapiens), sequence (P14618 whole entry, looked up): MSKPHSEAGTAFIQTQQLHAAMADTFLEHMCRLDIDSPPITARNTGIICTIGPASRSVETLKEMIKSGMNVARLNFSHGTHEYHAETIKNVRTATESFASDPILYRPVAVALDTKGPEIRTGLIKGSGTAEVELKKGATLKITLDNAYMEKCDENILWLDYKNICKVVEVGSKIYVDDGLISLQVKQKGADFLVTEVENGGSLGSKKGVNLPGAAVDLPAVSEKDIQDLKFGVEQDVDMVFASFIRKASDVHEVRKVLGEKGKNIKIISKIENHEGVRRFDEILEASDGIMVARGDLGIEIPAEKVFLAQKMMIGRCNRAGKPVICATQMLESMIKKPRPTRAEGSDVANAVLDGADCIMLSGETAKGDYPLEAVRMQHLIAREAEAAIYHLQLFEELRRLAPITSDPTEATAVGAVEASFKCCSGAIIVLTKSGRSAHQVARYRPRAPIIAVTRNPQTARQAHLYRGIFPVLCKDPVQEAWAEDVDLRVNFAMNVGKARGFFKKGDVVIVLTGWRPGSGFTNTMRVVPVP
Guanine nucleotide-binding protein G(i) subunit alpha-1 (Homo sapiens), sequence (P63096 whole entry, looked up): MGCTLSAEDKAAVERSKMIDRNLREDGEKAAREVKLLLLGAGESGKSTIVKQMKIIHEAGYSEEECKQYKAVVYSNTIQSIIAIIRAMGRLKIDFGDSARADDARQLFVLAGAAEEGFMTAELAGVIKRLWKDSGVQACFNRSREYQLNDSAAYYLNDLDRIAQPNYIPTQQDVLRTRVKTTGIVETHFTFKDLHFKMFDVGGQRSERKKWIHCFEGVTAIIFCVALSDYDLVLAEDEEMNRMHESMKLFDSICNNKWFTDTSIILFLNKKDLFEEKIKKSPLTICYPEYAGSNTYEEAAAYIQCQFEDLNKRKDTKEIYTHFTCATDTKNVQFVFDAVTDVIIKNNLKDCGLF
Pyruvate kinase (Leishmania mexicana), sequence (Q27686 2-499 E452W): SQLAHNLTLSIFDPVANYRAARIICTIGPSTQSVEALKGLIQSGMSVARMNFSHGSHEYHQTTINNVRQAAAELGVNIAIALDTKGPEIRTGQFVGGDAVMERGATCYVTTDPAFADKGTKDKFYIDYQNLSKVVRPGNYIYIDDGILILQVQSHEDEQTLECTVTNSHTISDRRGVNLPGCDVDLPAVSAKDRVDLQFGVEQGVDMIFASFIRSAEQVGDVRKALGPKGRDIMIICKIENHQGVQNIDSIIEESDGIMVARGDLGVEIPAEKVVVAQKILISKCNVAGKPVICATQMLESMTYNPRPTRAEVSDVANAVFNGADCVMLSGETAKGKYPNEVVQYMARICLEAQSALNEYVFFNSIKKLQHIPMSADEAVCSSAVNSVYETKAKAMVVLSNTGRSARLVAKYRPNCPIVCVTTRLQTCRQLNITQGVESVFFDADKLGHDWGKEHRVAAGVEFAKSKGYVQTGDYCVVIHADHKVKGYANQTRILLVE

O=C1NC(=O)C(C/C=C/c2ccccc2)C(=O)N1
inactive: activity change, negative = inhibition [1] 9.27% | activity change, negative = inhibition [2] -11.1% | outcome [3] | Potency [4] > 20.6 µM

CCOCCN1CCC(OC(C)=O)C(C)C1 (stereo not given)
inactive: activity change, negative = inhibition [1] -2.51% | activity change, negative = inhibition [2] -5.87% | outcome [3] | Potency [4] > 20.6 µM

CC(C)Cc1[nH]c(=O)c(C#N)c2c1CCC2
inactive: activity change, negative = inhibition [1] 8.3% | activity change, negative = inhibition [2] 18.5% | outcome [3] | Potency [4] > 20.6 µM

Oc1ccc2c3c1O[C@@H]1[C@@H](O)CC[C@]4(O)[C@H](C2)N(CC2CCC2)CC[C@@]314
inactive: activity change, negative = inhibition [1] 2.34% [at 38 µM] | activity change, negative = inhibition [2] 2.45% [at 38 µM] | outcome [3] | Potency [4] > 46 µM | Potency [5] > 46 µM | outcome [6] | outcome [7] | Potency [8] | Potency [9] | Potency [10] | Potency [11] | outcome [12] | outcome [13] | outcome [14] | outcome [15] | outcome [16]

CC(=O)[C@@H]1CC[C@@H]2[C@H]3CC[C@H]4C[C@@H](O)CC[C@]4(C)[C@@H]3C(=O)C[C@]21C
inactive: activity change, negative = inhibition [1] -0.27% [at 38 µM] | activity change, negative = inhibition [2] -2.4% [at 38 µM] | outcome [3] | outcome [7]

O=C1NCCN2CCCC12 (stereo not given)
inactive: activity change, negative = inhibition [1] 12% | activity change, negative = inhibition [2] -0.485% | outcome [3] | Potency [4] > 20.6 µM | activation [17] 9.17%

COC(=O)C(O)(c1ccc(NC(=O)c2ccco2)c(OC)c1)C(F)(F)F (stereo not given)
inactive: activity change, negative = inhibition [1] -12.5% | activity change, negative = inhibition [2] 4.31% | Potency [4] > 20.6 µM

NC(=NCCC[C@@H](N)C(=O)O)N[N+](=O)[O-]
inactive: activity change, negative = inhibition [1] 2.85% [at 38 µM] | activity change, negative = inhibition [2] 2.93% [at 38 µM] | outcome [3] | Potency [4] > 46 µM | Potency [5] > 46 µM | outcome [6] | outcome [7]

CC1(c2ccccc2)NCCN2C(=O)CSC21 (stereo not given)
inactive: activity change, negative = inhibition [1] 2.95% | activity change, negative = inhibition [2] -7.83% | Potency [4] > 20.6 µM

C/C(Cl)=C/CC1(CN2CCCC2=O)C(=O)NC(=O)NC1=O
inactive: activity change, negative = inhibition [1] -3.48% | activity change, negative = inhibition [2] 1.12% | outcome [3] | activation [17] 3.38%

CCn1c(O)c(C(=O)CC2NCCc3ccccc32)c(=O)n(CC)c1=S (stereo not given)
inactive: activity change, negative = inhibition [1] 5.38% | activity change, negative = inhibition [2] 22.3% | Potency [4] > 20.6 µM

CC(=O)OC1N=C(c2ccccc2)c2ccccc2NC1=O (stereo not given)
inactive: activity change, negative = inhibition [1] -8.32% | activity change, negative = inhibition [2] 11.5% | Potency [4] > 20.6 µM

O=[N+]([O-])c1ccc(O[C@H]2O[C@@H](CO)[C@@H](O)[C@@H](O)[C@@H]2F)c([N+](=O)[O-])c1
inactive: activity change, negative = inhibition [1] -3.88% [at 38 µM] | activity change, negative = inhibition [2] 14.6% [at 38 µM] | outcome [3] | Potency [4] > 46 µM | Potency [5] > 46 µM | outcome [6] | outcome [7] | Potency [8] | Potency [10] | Potency [11] | outcome [12] | outcome [13] | outcome [14] | outcome [15] | outcome [16]
